Experimental findings from paper PMC7862700, “An all-to-all approach to the identification of sequence-specific readers for epigenetic DNA modifications on cytosine” are described below.

Holding throughout (experiment): DAPPL (digital affinity profiling via proximity ligation, sequencing); 10 mM Tris-HCl pH 7.5, 50 mM NaCl, 1 mM DTT, 4% glycerol, room temperature, 30 min; GST-TFs on glutathione beads, 16-mer random dsDNA library, 0.1% formaldehyde crosslink after washing; high values mean tight binding
The target in one test is T1, FEV (Homo sapiens, UniProt Q99581 1-238).
T1 sequence: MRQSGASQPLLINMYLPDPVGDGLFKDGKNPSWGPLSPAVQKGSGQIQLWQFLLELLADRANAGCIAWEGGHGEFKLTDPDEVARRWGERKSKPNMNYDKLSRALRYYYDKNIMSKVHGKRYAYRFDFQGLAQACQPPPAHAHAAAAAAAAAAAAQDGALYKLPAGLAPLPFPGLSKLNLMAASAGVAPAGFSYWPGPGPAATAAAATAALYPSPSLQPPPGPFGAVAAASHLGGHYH
Conditions: protein: recombinant; tags: N-terminal GST; dsDNA, one strand shown. The procedure, abridged: (§1)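 Human transcription factors were made in yeast as GST fusions, captured on glutathione beads and barcoded with DNA. With a tag-only sample included, the pool was incubated with 200 nmole of a random double-stranded 16-mer DNA library in Tris/NaCl/DTT/glycerol buffer at room temperature for 30 min, then crosslinked with 0.1% formaldehyde after washing, ligated by proximity, amplified and sequenced. For binding signal, each hexamer's read frequency for a factor is divided by its frequency for the tag-only sample.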

The next test concerns the target ETV5 (Homo sapiens, UniProt P41161 1-510). Conditions: protein: recombinant; tags: N-terminal GST; dsDNA, one strand shown. The procedure, abridged:
as §1

The target of another test is HSF1 (Homo sapiens, UniProt Q00613 1-529). Conditions: protein: recombinant; tags: N-terminal GST; chain copies: 3; dsDNA, one strand shown. The procedure, abridged: as §1
Another test addresses T2, SPIC (Homo sapiens, UniProt Q8N5J4 1-248).
T2 sequence: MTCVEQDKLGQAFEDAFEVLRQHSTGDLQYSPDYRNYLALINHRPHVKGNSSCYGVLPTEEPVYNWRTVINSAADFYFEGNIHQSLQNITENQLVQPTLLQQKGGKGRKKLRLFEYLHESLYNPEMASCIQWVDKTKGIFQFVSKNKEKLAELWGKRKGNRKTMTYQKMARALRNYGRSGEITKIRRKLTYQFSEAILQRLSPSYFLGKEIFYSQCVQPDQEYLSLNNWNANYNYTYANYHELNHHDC
Conditions: protein: recombinant; tags: N-terminal GST; dsDNA, one strand shown. The procedure, abridged:
as §1

The target in another test is ELF4 (Homo sapiens, UniProt Q99607 1-663). Conditions: protein: recombinant; tags: N-terminal GST; dsDNA, one strand shown. The procedure, abridged:
as §1

For the next test, the target named is T3, ELK4 (Homo sapiens, UniProt P28324-2 1-405).
T3 sequence: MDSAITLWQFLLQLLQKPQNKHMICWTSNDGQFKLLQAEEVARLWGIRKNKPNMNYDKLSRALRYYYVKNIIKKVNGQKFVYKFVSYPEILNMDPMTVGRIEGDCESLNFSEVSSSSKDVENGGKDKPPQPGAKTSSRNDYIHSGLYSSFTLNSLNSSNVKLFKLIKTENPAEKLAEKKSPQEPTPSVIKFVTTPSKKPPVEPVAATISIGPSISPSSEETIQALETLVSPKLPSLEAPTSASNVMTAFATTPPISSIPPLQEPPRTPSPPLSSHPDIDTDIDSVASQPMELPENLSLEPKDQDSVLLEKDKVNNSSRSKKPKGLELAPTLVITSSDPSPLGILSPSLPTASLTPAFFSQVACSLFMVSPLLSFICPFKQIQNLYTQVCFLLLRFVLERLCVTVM
Conditions: protein: recombinant; tags: N-terminal GST; dsDNA, one strand shown. The procedure, abridged: as §1

The target of a further test is T4, ETV2 (Homo sapiens, UniProt O00321 1-342).
T4 sequence: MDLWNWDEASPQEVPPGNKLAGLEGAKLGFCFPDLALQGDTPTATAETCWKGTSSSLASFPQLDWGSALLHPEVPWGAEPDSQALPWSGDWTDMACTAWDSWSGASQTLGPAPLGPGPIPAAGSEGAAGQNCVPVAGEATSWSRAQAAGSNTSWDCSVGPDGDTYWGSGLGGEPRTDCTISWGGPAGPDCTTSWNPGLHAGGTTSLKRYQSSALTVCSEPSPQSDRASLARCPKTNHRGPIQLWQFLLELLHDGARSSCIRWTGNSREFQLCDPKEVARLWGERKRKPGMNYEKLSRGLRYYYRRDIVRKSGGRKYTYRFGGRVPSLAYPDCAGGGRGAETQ
Conditions: protein: recombinant; tags: N-terminal GST; dsDNA, one strand shown. The procedure, abridged:
as §1

For a further test, the target named is T5, ELF3 (Homo sapiens, UniProt P78545 1-371).
T5 sequence: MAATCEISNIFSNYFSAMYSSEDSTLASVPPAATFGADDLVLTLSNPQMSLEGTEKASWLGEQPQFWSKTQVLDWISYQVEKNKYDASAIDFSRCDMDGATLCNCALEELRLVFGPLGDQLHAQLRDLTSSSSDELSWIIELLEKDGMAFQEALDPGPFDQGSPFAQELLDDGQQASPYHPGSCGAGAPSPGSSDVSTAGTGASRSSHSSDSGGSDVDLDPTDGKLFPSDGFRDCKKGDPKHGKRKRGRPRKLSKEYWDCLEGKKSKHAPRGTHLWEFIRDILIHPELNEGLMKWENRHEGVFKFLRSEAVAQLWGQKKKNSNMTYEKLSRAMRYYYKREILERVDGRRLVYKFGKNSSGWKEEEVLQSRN
Conditions: protein: recombinant; tags: N-terminal GST; dsDNA, one strand shown. The procedure, abridged: as §1

Another test deals with CRX (Homo sapiens, UniProt O43186 1-299). Conditions: protein: recombinant; tags: N-terminal GST; dsDNA, one strand shown. The procedure, abridged:
as §1

The target in the next test is ETV1 (Homo sapiens, UniProt P50549 1-477). Conditions: protein: recombinant; tags: N-terminal GST; dsDNA, one strand shown. The procedure, abridged:
as §1

In another test the target is T6, ERF (Homo sapiens, UniProt P50548 1-548).
T6 sequence: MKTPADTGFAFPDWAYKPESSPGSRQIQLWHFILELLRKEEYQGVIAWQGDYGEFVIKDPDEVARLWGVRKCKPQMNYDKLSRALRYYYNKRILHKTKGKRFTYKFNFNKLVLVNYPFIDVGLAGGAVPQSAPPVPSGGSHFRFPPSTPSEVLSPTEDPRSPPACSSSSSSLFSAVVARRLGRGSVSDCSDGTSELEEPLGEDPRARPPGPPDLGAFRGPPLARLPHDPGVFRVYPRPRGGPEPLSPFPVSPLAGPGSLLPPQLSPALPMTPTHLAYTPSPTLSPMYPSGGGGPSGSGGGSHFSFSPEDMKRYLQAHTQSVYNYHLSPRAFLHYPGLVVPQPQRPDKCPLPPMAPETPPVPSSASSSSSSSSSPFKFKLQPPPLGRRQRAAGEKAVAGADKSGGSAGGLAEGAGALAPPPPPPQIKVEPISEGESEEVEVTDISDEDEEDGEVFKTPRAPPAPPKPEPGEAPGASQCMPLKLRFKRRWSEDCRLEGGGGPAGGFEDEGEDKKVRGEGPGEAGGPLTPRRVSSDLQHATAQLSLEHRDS
Conditions: protein: recombinant; tags: N-terminal GST; dsDNA, one strand shown. The procedure, abridged:
as §1

The target in another test is T7, ETV3L (Homo sapiens, UniProt Q6ZN32 1-361).
T7 sequence: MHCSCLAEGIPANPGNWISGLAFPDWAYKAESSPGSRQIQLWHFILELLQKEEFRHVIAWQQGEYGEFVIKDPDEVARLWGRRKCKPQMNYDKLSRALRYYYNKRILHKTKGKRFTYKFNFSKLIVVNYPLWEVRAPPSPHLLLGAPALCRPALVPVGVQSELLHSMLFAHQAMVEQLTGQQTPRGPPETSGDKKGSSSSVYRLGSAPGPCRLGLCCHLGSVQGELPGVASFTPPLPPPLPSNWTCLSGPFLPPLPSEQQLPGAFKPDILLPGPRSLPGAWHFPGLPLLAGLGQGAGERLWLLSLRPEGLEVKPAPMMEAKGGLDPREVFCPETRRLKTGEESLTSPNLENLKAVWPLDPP
Conditions: protein: recombinant; tags: N-terminal GST; dsDNA, one strand shown. The procedure, abridged: as §1

The target in another test is T8, ETS2 (Homo sapiens, UniProt P15036 1-469).
T8 sequence: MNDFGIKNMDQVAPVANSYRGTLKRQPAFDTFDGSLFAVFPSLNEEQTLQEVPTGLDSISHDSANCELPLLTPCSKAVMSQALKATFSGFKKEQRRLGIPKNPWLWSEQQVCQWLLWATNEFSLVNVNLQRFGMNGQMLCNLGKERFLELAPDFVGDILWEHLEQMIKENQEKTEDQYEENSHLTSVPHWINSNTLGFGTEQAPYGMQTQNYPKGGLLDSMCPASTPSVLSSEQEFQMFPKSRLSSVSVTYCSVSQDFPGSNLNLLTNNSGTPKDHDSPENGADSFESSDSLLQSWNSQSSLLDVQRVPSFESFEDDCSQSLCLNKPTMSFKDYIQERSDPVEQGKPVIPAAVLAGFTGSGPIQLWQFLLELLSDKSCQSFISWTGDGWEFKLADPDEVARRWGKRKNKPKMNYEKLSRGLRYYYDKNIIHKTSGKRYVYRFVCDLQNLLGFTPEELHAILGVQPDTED
Conditions: protein: recombinant; tags: N-terminal GST; dsDNA, one strand shown. The procedure, abridged:
as §1

In another test the target is T9, SPDEF (Homo sapiens, UniProt O95238 1-335).
T9 sequence: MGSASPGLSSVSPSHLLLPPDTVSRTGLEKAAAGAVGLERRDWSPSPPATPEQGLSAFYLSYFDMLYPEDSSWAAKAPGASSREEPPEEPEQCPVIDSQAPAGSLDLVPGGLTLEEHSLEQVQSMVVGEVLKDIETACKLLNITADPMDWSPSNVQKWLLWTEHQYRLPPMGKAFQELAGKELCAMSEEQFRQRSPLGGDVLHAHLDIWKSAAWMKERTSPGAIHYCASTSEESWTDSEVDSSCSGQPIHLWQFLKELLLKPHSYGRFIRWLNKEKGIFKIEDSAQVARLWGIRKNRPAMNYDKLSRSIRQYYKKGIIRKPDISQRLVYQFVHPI
Conditions: protein: recombinant; tags: N-terminal GST; dsDNA, one strand shown. The procedure, abridged:
as §1

The target in a further test is T10, ETV7 (Homo sapiens, UniProt Q9Y603 1-341).
T10 sequence: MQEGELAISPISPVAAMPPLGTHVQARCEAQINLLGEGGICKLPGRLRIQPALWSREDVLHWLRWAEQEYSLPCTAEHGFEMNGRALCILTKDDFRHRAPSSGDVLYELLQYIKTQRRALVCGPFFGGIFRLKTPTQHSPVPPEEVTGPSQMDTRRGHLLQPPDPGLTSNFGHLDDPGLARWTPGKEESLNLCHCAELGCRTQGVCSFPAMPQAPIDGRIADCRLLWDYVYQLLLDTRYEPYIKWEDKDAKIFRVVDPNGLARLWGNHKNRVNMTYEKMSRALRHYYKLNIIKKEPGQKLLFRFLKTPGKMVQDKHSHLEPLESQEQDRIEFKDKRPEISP
Conditions: protein: recombinant; tags: N-terminal GST; dsDNA, one strand shown. The procedure, abridged: as §1

Another test has as its target T11, ELF5 (Homo sapiens, UniProt Q9UKW6-2 1-255).
T11 sequence: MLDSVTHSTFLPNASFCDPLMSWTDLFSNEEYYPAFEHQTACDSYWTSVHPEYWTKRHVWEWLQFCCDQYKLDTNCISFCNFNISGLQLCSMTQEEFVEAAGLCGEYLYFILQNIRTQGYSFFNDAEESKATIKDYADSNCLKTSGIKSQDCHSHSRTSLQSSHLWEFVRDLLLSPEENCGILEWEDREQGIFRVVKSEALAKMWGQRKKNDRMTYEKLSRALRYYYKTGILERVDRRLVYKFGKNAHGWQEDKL
Conditions: protein: recombinant; tags: N-terminal GST; dsDNA, one strand shown. The procedure, abridged: as §1

Another test concerns the target T12, ETV3 (Homo sapiens, UniProt P41162-2 1-143).
T12 sequence: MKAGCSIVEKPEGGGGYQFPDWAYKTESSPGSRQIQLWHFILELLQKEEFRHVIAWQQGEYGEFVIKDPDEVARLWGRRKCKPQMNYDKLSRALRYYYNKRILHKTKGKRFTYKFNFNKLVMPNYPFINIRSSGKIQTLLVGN
Conditions: protein: recombinant; tags: N-terminal GST; dsDNA, one strand shown. The procedure, abridged: as §1

The target in another test is ETV6 (Homo sapiens, UniProt P41212 1-452). Conditions: protein: recombinant; tags: N-terminal GST; dsDNA, one strand shown. The procedure, abridged:
as §1

Sequence of HSF1 (Q00613 whole entry): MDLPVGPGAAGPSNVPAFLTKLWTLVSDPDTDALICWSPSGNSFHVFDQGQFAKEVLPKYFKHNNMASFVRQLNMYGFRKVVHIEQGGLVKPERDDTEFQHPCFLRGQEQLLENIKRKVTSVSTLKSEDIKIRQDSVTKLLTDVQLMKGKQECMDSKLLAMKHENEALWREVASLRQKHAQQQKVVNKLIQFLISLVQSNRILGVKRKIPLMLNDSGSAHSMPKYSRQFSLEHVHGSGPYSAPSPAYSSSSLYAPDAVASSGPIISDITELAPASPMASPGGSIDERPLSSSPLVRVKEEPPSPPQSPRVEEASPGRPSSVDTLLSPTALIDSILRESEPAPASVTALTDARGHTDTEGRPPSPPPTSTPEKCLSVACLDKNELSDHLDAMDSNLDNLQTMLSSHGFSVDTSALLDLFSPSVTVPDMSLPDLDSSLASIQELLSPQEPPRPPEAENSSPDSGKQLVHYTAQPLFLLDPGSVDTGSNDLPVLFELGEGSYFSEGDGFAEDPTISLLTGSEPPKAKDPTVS
Sequence of ETV5 (P41161 whole entry): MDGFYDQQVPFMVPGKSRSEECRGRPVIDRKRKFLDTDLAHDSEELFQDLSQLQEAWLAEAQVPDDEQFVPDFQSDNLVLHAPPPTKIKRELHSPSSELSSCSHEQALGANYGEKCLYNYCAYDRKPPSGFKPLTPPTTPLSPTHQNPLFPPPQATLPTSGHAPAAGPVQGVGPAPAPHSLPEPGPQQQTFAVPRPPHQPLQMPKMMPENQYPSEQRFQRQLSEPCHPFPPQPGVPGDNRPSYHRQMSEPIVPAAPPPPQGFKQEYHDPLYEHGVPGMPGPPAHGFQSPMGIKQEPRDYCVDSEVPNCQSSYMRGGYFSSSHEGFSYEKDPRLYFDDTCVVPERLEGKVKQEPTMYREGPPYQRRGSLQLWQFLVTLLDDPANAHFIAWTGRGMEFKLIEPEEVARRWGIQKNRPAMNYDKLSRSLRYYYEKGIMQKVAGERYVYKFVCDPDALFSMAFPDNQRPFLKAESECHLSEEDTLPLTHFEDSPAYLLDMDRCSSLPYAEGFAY
Sequence of ETV1 (P50549 whole entry): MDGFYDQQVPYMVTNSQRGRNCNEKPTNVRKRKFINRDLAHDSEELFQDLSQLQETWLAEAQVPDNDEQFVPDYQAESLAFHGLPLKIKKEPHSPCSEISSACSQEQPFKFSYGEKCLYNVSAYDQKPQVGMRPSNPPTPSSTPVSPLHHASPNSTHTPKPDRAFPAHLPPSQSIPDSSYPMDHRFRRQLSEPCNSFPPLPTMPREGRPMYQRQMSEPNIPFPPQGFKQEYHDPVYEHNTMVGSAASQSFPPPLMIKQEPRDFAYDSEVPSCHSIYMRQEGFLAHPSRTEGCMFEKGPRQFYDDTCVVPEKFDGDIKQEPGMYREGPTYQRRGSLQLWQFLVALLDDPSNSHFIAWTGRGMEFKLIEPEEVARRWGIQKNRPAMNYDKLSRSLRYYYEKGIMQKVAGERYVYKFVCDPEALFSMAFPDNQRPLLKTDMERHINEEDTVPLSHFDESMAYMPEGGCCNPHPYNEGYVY
Sequence of ETV6 (P41212 whole entry): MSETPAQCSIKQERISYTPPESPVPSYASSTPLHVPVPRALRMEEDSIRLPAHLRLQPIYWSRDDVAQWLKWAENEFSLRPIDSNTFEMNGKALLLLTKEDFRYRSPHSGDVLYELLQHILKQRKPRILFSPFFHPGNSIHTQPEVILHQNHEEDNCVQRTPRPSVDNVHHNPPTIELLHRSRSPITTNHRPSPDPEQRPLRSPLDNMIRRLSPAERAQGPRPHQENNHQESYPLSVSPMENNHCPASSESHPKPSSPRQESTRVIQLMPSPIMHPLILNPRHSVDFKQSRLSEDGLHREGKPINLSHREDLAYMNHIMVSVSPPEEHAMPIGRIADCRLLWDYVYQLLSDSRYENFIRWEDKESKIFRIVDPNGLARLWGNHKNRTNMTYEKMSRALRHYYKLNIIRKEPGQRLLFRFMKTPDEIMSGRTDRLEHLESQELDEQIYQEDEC
Sequence of CRX (O43186 whole entry): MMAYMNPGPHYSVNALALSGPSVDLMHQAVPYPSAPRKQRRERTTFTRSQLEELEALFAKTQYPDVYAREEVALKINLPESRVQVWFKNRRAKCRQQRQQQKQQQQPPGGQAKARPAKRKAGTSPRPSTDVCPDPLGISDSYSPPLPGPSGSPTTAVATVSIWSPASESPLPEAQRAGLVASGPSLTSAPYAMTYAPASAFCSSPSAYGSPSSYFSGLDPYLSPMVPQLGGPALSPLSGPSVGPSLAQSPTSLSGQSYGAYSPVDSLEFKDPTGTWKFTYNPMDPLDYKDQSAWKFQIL
Sequence of ELF4 (Q99607 whole entry): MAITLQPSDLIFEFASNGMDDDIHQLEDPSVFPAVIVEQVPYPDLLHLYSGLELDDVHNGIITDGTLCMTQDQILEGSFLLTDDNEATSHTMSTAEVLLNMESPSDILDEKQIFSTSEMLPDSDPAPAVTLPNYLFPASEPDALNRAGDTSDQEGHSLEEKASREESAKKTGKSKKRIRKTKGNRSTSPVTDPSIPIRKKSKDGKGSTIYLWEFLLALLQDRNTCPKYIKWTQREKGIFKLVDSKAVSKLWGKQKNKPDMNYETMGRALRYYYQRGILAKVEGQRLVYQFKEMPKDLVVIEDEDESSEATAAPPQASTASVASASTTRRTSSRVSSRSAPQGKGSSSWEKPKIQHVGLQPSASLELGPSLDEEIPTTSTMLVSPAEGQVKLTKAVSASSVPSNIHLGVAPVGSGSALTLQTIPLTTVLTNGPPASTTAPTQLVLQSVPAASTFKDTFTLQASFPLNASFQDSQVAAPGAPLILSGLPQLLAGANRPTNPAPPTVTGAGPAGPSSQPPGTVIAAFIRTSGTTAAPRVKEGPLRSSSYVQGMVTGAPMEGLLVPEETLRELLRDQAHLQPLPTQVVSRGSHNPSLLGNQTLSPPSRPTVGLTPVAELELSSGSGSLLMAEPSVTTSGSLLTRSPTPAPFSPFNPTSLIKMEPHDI

On to AATGTA, for which the binding signal in the test with FEV is 1.12 fold enrichment (6-mer frequency, TF over GST control); in the test with ETV5 it was 1.11 fold enrichment (6-mer frequency, TF over GST control); in the test with HSF1 it was 1.16 fold enrichment (6-mer frequency, TF over GST control); with SPIC it was 1.12 fold enrichment (6-mer frequency, TF over GST control); with ELF4, 1.11 fold enrichment (6-mer frequency, TF over GST control); with ELK4, 1.32 fold enrichment (6-mer frequency, TF over GST control). Also, the binding signal was 1.32 fold enrichment (6-mer frequency, TF over GST control) with ETV2; 1.16 fold enrichment (6-mer frequency, TF over GST control) in the test with ELF3; 1.1 fold enrichment (6-mer frequency, TF over GST control) with CRX; 1.23 fold enrichment (6-mer frequency, TF over GST control) with ETV1; 1.14 fold enrichment (6-mer frequency, TF over GST control) in the test with ERF; 1.1 fold enrichment (6-mer frequency, TF over GST control) with ETV3L. The binding signal with ETS2 is 1.25 fold enrichment (6-mer frequency, TF over GST control); in the test with SPDEF, 1.2 fold enrichment (6-mer frequency, TF over GST control); in the test with ETV7 it was 1.15 fold enrichment (6-mer frequency, TF over GST control); in the test with ELF5, 1.21 fold enrichment (6-mer frequency, TF over GST control); with ETV3, 1.17 fold enrichment (6-mer frequency, TF over GST control); with ETV6, 1.15 fold enrichment (6-mer frequency, TF over GST control).
